# Assay results as given in the supplement of paper PMC8728848.
# The entries come from a sample that favours the strongest signals as a whole.
# B1: CML1 (Coprinopsis cinerea) (protein)
# chain: MAIFHTGSELFIITRGPGKLTLLTWGGLNNLRSVIGAIPTENTGVTKWAVSFSHNYTRFSFIWEGQGEACYQIGNGLTRSPVGRSWSSSSTIHWGSSTVITEDVTSVVPGAVNRDKVTTAYALPDNL
# Columns and labels:
# Assay in all cases: glycan array binding signal (z-score within array); higher = stronger binding
# Details in all cases: glycan notation: IUPAC condensed, linker removed
# Fuc(a1-2)Gal(b1-3)GlcNAc = target: Fuc(a1-2)Gal(b1-3)GlcNAc
# Outline: (§1)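 Glycan array data were curated from 3228 arrays in the Consortium for Functional Glycomics database and kept only where the protein sequence was available. Glycan names were converted to IUPAC-condensed notation, and columns mapping to the same glycan were averaged. The binding signal is a within-array Z-score, averaged across arrays of the same protein sequence at different concentrations or buffers and across linkers. Negative Z-scores can be read as non-binding.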
# [1] = target: Fuc(a1-2)Gal(b1-3)GlcNAc(b1-2)Man(a1-3)[Fuc(a1-2)Gal(b1-3)GlcNAc(b1-2)Man(a1-6)]Man(b1-4)GlcNAc(b1-4)[Fuc(a1-6)]GlcNAc
# Outline: as §1
# [2] = target: Fuc(a1-2)Gal(b1-3)GlcNAc(b1-3)Gal(b1-4)Glc
# Outline: as §1
# [3] = target: Fuc(a1-2)Gal(b1-3)GlcNAc(b1-3)GalNAc
# Outline: as §1
# [4] = target: Fuc(a1-2)Gal(b1-3)GlcNAc6S
# Outline: as §1
# Fuc(a1-2)Gal(b1-4)Glc = target: Fuc(a1-2)Gal(b1-4)Glc
# Outline: as §1
# Fuc(a1-2)Gal(b1-4)Glc6S = target: Fuc(a1-2)Gal(b1-4)Glc6S
# Outline: as §1
# [5] = target: Fuc(a1-2)Gal(b1-4)GlcNAc(b1-3)Gal(b1-4)GlcNAc
# Outline: as §1
# [6] = target: Fuc(a1-2)Gal3S(b1-4)GlcNAc
# Outline: as §1
# [7] = target: Fuc(a1-2)Gal6S(b1-3)GlcNAc6S
# Outline: as §1
# [8] = target: Fuc(a1-2)[Gal(a1-3)]Gal(b1-3)GlcNAc
# Outline: as §1
# [9] = target: Fuc(a1-2)[Gal(a1-3)]Gal(b1-3)GlcNAc(b1-2)Man(a1-3)[Fuc(a1-2)[Gal(a1-3)]Gal(b1-3)GlcNAc(b1-2)Man(a1-6)]Man(b1-4)GlcNAc(b1-4)[Fuc(a1-6)]GlcNAc
# Outline: as §1
# [10] = target: Fuc(a1-2)[Gal(a1-3)]Gal(b1-4)GlcNAc(b1-2)Man
# Outline: as §1
# [11] = target: Fuc(a1-2)[Gal(a1-3)]Gal(b1-4)GlcNAc(b1-2)Man(a1-3)[Fuc(a1-2)[Gal(a1-3)]Gal(b1-4)GlcNAc(b1-2)Man(a1-6)]Man(b1-4)GlcNAc(b1-4)GlcNAc
# Outline: as §1
# [12] = target: Fuc(a1-2)[Gal(a1-4)]Gal(b1-4)GlcNAc
# Outline: as §1
# [13] = target: Fuc(a1-2)[GalNAc(a1-3)]Gal(b1-4)GlcNAc(b1-2)Man
# Outline: as §1
# [14] = target: Fuc(a1-2)[GalNAc(b1-3)]Gal
# Outline: as §1
# [15] = target: Gal(a1-3)Gal(b1-4)[Fuc(a1-3)]GlcNAc
# Outline: as §1
# Gal(a1-4)Gal(b1-4)Glc = target: Gal(a1-4)Gal(b1-4)Glc
# Outline: as §1
# Gal(b1-3)Gal(b1-4)GlcNAc = target: Gal(b1-3)Gal(b1-4)GlcNAc
# Outline: as §1
# [16] = target: Gal(b1-3)GlcNAc(b1-3)Gal(b1-4)GlcNAc
# Outline: as §1
# [17] = target: Gal(b1-3)[Neu5Ac(a2-6)]GalNAc
# Outline: as §1
# [18] = target: Gal(b1-4)GlcNAc(b1-2)Man(a1-3)[Gal(b1-4)GlcNAc(b1-2)Man(a1-6)][Gal(b1-4)GlcNAc(b1-4)]Man(b1-4)GlcNAc(b1-4)[Fuc(a1-6)]GlcNAc
# Outline: as §1
# [19] = target: Gal(b1-4)GlcNAc(b1-2)Man(a1-3)[GlcNAc(b1-2)Man(a1-6)]Man(b1-4)GlcNAc(b1-4)GlcNAc
# Outline: as §1
# [20] = target: Gal(b1-4)GlcNAc(b1-3)Gal(b1-3)GlcNAc
# Outline: as §1
# [21] = target: Gal(b1-4)GlcNAc(b1-3)Gal(b1-4)GlcNAc(b1-3)Gal(b1-4)GlcNAc(b1-3)Gal(b1-4)GlcNAc(b1-3)Gal(b1-4)GlcNAc(b1-3)Gal(b1-4)GlcNAc(b1-2)Man(a1-3)[Gal(b1-4)GlcNAc(b1-3)Gal(b1-4)GlcNAc(b1-3)Gal(b1-4)GlcNAc(b1-3)Gal(b1-4)GlcNAc(b1-3)Gal(b1-4)GlcNAc(b1-3)Gal(b1-4)GlcNAc(b1-2)Man(a1-6)]Man(b1-4)GlcNAc(b1-4)GlcNAc
# Outline: as §1
# [22] = target: Gal3S(b1-3)[Fuc(a1-4)]GlcNAc
# Outline: as §1
# Gal6S(b1-3)GlcNAc6S = target: Gal6S(b1-3)GlcNAc6S
# Outline: as §1
# GalNAc(b1-3)GalNAc = target: GalNAc(b1-3)GalNAc
# Outline: as §1
# GlcNAc(b1-3)Gal(b1-4)Glc = target: GlcNAc(b1-3)Gal(b1-4)Glc
# Outline: as §1
# [23] = target: GlcNAc(b1-3)Gal(b1-4)GlcNAc
# Outline: as §1
# [24] = target: GlcNAc(b1-3)[GlcNAc(b1-6)]GalNAc
# Outline: as §1
# Kdn(a2-3)Gal(b1-3)GlcNAc = target: Kdn(a2-3)Gal(b1-3)GlcNAc
# Outline: as §1
# Man(a1-2)Man(a1-3)Man = target: Man(a1-2)Man(a1-3)Man
# Outline: as §1
# [25] = target: Neu5Ac(a2-3)Gal(b1-3)GalNAc(b1-3)Gal(a1-4)Gal(b1-4)Glc
# Outline: as §1
# [26] = target: Neu5Ac(a2-3)Gal(b1-3)GlcNAc(b1-2)Man(a1-3)[Neu5Ac(a2-3)Gal(b1-3)GlcNAc(b1-2)Man(a1-6)]Man(b1-4)GlcNAc(b1-4)GlcNAc
# Outline: as §1
# [27] = target: Neu5Ac(a2-3)Gal(b1-3)[Fuc(a1-4)]GlcNAc
# Outline: as §1
# [28] = target: Neu5Ac(a2-3)Gal(b1-4)GlcNAc(b1-2)[Neu5Ac(a2-3)Gal(b1-4)GlcNAc(b1-4)]Man(a1-3)[GlcNAc(b1-4)][Neu5Ac(a2-3)Gal(b1-4)GlcNAc(b1-4)Man(a1-6)]Man(b1-4)GlcNAc(b1-4)GlcNAc
# Outline: as §1
# [29] = target: Neu5Ac(a2-3)Gal(b1-4)GlcNAc(b1-3)Gal
# Outline: as §1
# [30] = target: Neu5Ac(a2-3)Gal(b1-4)GlcNAc(b1-3)Gal(b1-4)GlcNAc(b1-2)Man(a1-3)[Neu5Ac(a2-3)Gal(b1-4)GlcNAc(b1-3)Gal(b1-4)GlcNAc(b1-2)Man(a1-6)]Man(b1-4)GlcNAc(b1-4)GlcNAc
# Outline: as §1
# [31] = target: Neu5Ac(a2-3)Gal(b1-4)GlcNAc(b1-3)Gal(b1-4)GlcNAc(b1-3)GalNAc
# Outline: as §1
# [32] = target: Neu5Ac(a2-3)Gal(b1-4)GlcNAc(b1-3)Gal(b1-4)[Fuc(a1-3)]GlcNAc
# Outline: as §1
# [33] = target: Neu5Ac(a2-3)Gal(b1-4)[Fuc(a1-3)]GlcNAc(b1-3)Gal
# Outline: as §1
# [34] = target: Neu5Ac(a2-3)Gal(b1-4)[Fuc(a1-3)]GlcNAc(b1-3)Gal(b1-4)GlcNAc
# Outline: as §1
# [35] = target: Neu5Ac(a2-3)Gal(b1-4)[Fuc(a1-3)]GlcNAc6S
# Outline: as §1
# [36] = target: Neu5Ac(a2-3)Gal6S(b1-4)GlcNAc
# Outline: as §1
# [37] = target: Neu5Ac(a2-3)Gal6S(b1-4)[Fuc(a1-3)]GlcNAc
# Outline: as §1
# [38] = target: Neu5Ac(a2-3)[GalNAc(b1-4)]Gal(b1-4)GlcNAc
# Outline: as §1
# [39] = target: Neu5Ac(a2-6)Gal(b1-4)GlcNAc
# Outline: as §1
# [40] = target: Neu5Ac(a2-6)Gal(b1-4)GlcNAc(b1-2)[Neu5Ac(a2-6)Gal(b1-4)GlcNAc(b1-4)]Man(a1-3)[GlcNAc(b1-4)][Neu5Ac(a2-6)Gal(b1-4)GlcNAc(b1-2)[Neu5Ac(a2-6)Gal(b1-4)GlcNAc(b1-6)]Man(a1-6)]Man(b1-4)GlcNAc(b1-4)GlcNAc
# Outline: as §1
# [41] = target: Neu5Ac(a2-6)Gal(b1-4)GlcNAc(b1-3)Gal(b1-3)GlcNAc
# Outline: as §1
# [42] = target: Neu5Ac(a2-6)Gal(b1-4)GlcNAc(b1-6)[Gal(b1-3)GlcNAc(b1-3)]Gal(b1-4)Glc
# Outline: as §1
# [43] = target: Neu5Ac(a2-6)Gal(b1-4)GlcNAc6S
# Outline: as §1
# Neu5Ac(a2-6)GalNAc = target: Neu5Ac(a2-6)GalNAc
# Outline: as §1
# [44] = target: Neu5Ac9Ac(a2-3)Gal(b1-4)GlcNAc
# Outline: as §1
# [45] = target: Neu5Gc(b2-6)Gal(b1-4)GlcNAc
# Outline: as §1
binder,measurement,setting,value
B1,glycan array binding signal (z-score),Fuc(a1-2)Gal(b1-3)GlcNAc,5.31
same,glycan array binding signal (z-score),[1],1.34
same,glycan array binding signal (z-score),[2],4.85
same,glycan array binding signal (z-score),[3],3.31
same,glycan array binding signal (z-score),[4],4.12
same,glycan array binding signal (z-score),Fuc(a1-2)Gal(b1-4)Glc,-0.039
same,glycan array binding signal (z-score),Fuc(a1-2)Gal(b1-4)Glc6S,1.38
same,glycan array binding signal (z-score),[5],-0.335
same,glycan array binding signal (z-score),[6],-0.157
same,glycan array binding signal (z-score),[7],3.67
same,glycan array binding signal (z-score),[8],3.51
same,glycan array binding signal (z-score),[9],1.07
same,glycan array binding signal (z-score),[10],-0.329
same,glycan array binding signal (z-score),[11],-0.242
same,glycan array binding signal (z-score),[12],-0.314
same,glycan array binding signal (z-score),[13],-0.348
same,glycan array binding signal (z-score),[14],-0.318
same,glycan array binding signal (z-score),[15],-0.346
same,glycan array binding signal (z-score),Gal(a1-4)Gal(b1-4)Glc,-0.322
same,glycan array binding signal (z-score),Gal(b1-3)Gal(b1-4)GlcNAc,-0.329
same,glycan array binding signal (z-score),[16],-0.339
same,glycan array binding signal (z-score),[17],-0.338
same,glycan array binding signal (z-score),[18],-0.348
same,glycan array binding signal (z-score),[19],-0.342
same,glycan array binding signal (z-score),[20],-0.326
same,glycan array binding signal (z-score),[21],-0.303
same,glycan array binding signal (z-score),[22],3.48
same,glycan array binding signal (z-score),Gal6S(b1-3)GlcNAc6S,-0.336
same,glycan array binding signal (z-score),GalNAc(b1-3)GalNAc,-0.349
same,glycan array binding signal (z-score),GlcNAc(b1-3)Gal(b1-4)Glc,-0.323
same,glycan array binding signal (z-score),[23],-0.329
same,glycan array binding signal (z-score),[24],-0.329
same,glycan array binding signal (z-score),Kdn(a2-3)Gal(b1-3)GlcNAc,-0.319
same,glycan array binding signal (z-score),Man(a1-2)Man(a1-3)Man,-0.348
same,glycan array binding signal (z-score),[25],-0.333
same,glycan array binding signal (z-score),[26],-0.355
same,glycan array binding signal (z-score),[27],4.64
same,glycan array binding signal (z-score),[28],-0.332
same,glycan array binding signal (z-score),[29],-0.3
same,glycan array binding signal (z-score),[30],-0.331
same,glycan array binding signal (z-score),[31],-0.342
same,glycan array binding signal (z-score),[32],-0.341
same,glycan array binding signal (z-score),[33],4.46
same,glycan array binding signal (z-score),[34],2.41
same,glycan array binding signal (z-score),[35],4.04
same,glycan array binding signal (z-score),[36],6.01
same,glycan array binding signal (z-score),[37],3.49
same,glycan array binding signal (z-score),[38],-0.353
same,glycan array binding signal (z-score),[39],-0.352
same,glycan array binding signal (z-score),[40],-0.321
same,glycan array binding signal (z-score),[41],-0.35
same,glycan array binding signal (z-score),[42],-0.355
same,glycan array binding signal (z-score),[43],-0.334
same,glycan array binding signal (z-score),Neu5Ac(a2-6)GalNAc,-0.331
same,glycan array binding signal (z-score),[44],-0.348
same,glycan array binding signal (z-score),[45],-0.339
